Data reported in the supplement of paper PMC9897528.
A number with no mark means an inactive call.

System: Scedosporium aurantiacum CBS 136046
Assay: growth inhibition relative to DMSO control (OD600); higher = more antifungal activity, active = 80 or more; extreme values may be limits of the assay
Settings: 5 µM; 72 h; 37 °C
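Also: conidia screened in RPMI 1640 medium under 5% CO2, growth read by spectrophotometer, medium with 0.5% DMSO serving as the untreated reference.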

| Compound | growth inhibition [%] |
| --- | --- |
| COc1ccc(C(C)(C)C)cc1NC(=O)C(=O)c1ccc(OCCN2CCOCC2)c2ccccc12 | 9.3 |
| Cc1cc(C)n2nc(C(=O)NS(=O)(=O)c3c(C)cccc3OC(F)(F)F)nc2n1 | 0 |
| COc1ccc(NS(=O)(=O)c2ccc(Cl)s2)cn1 | 11.2 |
| Nc1ccc(-c2nc3cc(C(F)(F)F)ccc3n2C23CC4CC(CC(C4)C2)C3)cc1 | 27.1 |
| NC(=O)c1ccc(I)c([N+](=O)[O-])c1 | 13.9 |
| C[C@@H]1O[C@@H]1P(=O)(O)O | 3.95 |
| COc1cc(Cc2cnc(N)nc2N)c2c(c1OC)OC(C1CC1)C=C2 (stereo not given) | 2.07 |
| O=[N+]([O-])c1ccc2c(CCc3c[nH]c4ccccc34)c[nH]c2c1 | 48.7 |
| O=C1[C@H](CC[C@H](O)c2ccc(F)cc2)[C@@H](c2ccc(O)cc2)N1c1ccc(F)cc1 | 13.9 |
| CC(C)(C)c1cc(CCC(=O)N2CCC2)cc(C(C)(C)C)c1O | 11.9 |
| COc1ccc(NC(=O)c2cc3ccccn3n2)cc1 | 36.8 |
| CC[N+]1(C/C2=C/CCCCCC2)CCC(NC(=O)C2c3cc(Cl)ccc3Oc3ccc(Cl)cc32)CC1 (stereo not given) | 9.71 |
| CNCC(=O)OCc1cccnc1N(C)C(=O)OC(C)[n+]1cnn(C[C@](O)(c2cc(F)ccc2F)[C@@H](C)c2nc(-c3ccc(C#N)cc3)cs2)c1 (stereo not given in full) | 59.5 |
| COC(=O)Nc1nc2c(C)cccc2[nH]1 | 0 |
| CCC[C@@H]1C[C@@H](C(=O)N[C@@H]([C@H]2O[C@H](SC)[C@H](O)[C@@H](O)[C@H]2O)[C@H](C)Cl)N(C)C1 | 16.8 |
